HT1080NT lethal: kills 2HG-producing HT-1080-NT fibrosarcoma cells; AID 686970; 1.6% of 360,000 active; HT-1080-NT fibrosarcoma viability, CellTiter-Glo ATP luminescence, 48 h; Potency, µM (doses to about 46.1 µM), for the others: at the highest dose activity, negative = less viability, usual class: cytotoxic;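 also: NT is the 2HG producing partner of a matched IDH1 knockdown line; 0% = DMSO-treated cells and -100% = media-only wells without cells; nearly all actives have a fitted effect of over 55% in size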
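Compounds were tested in concentration-response format on HT-1080-NT cells for 48 hours at 37 degrees C. Cell viability came from CellTiter-Glo luminescence; curves were classified by r2, response magnitude and activity.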
KB-3-1 tox: KB-3-1 parental cell cytotoxicity; Potency, µM (top dose mostly 46.1 µM), actives largely listed as cytotoxic; KB-3-1 viability, CellTiter-Glo ATP luminescence, 72 h; AID 1347075; 1.4% of 400,000 active; also: nearly all actives have a fitted effect of over 60% in size
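Luminescent ATP read-out (CellTiter-Glo) measures survival of drug-naive KB-3-1 cells after 72 h compound exposure at 37 °C. Titration series was screened from lowest to highest concentration, with DMSO vehicle plates as background controls.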
HT1080 IDH1KD tx: HT-1080 IDH1 knockdown cell toxicity (counter line); 2% of 360,000 active; HT-1080 IDH1 knockdown viability, ATP luminescence, 48 h; Potency, µM (doses to about 46.1 µM), for inactives: at the highest dose activity, negative = toxicity, actives largely listed as cytotoxic;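 also: 0% = DMSO wells and -100% = cell-free medium wells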
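In this qHTS, HT-1080 cells depleted of IDH1 are exposed for 48 h at 37 °C to compound titrations. Toxicity is scored from CellTiter-Glo luminescence, with DMSO as full viability and medium alone as none.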
TDP1 cell noCPT: qHTS for Inhibitors of human tyrosyl-DNA phosphodiesterase 1 (TDP1): qHTS in cells in absence of CPT. DT40 Tdp1-/- hTDP1 cells, no CPT, ATP luminescence, 48 h. Potency, µM (highest dose often 46.2 µM), inactives show top-dose activity change, negative = growth inhibition, actives largely listed as inhibitors. 15% of 420,000 active. AID 686978, 2013; also: nearly all actives have a fitted effect of over 55% in size
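Seeded 400 DT40-hTDP1 cells/well (vehicle DMSO, no 20 nM CPT); pinned compounds; ≥48 hr at 37 °C; CellTiter-Glo luminescence as viability measure.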
KB-V1 MDR tox: kills drug-selected multidrug resistant KB-V1 cells; Potency, µM (highest dose often 46.1 µM), hits mostly cytotoxic; 3.4% of 400,000 active; KB-V1 MDR cells viability, CellTiter-Glo, 72 h; also: nearly all actives have a fitted effect of over 60% in size
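KB-V1 cells (P-gp-expressing MDR subline of KB-3-1) in phenol-red-free DMEM with 10% FBS were exposed to library compounds over a concentration series for 72 h at 37 degrees C. Viability read by CellTiter-Glo luminescence; concentration-effect curves fitted after normalization.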
TDP1 cell CPT: DT40-hTDP1 cell growth loss with CPT | chicken DT40 Tdp1-/-;hTDP1 cells + 20 nM CPT, ATP luminescence, 48 h | Potency, µM (doses to about 46.2 µM), inactives show top-dose activity change, negative = growth inhibition, hits mostly inhibitors | 12% of 420,000 active; also: nearly all actives have a fitted effect of over 55% in size
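Chicken DT40 Tdp1-/- cells complemented with human TDP1, 400 cells/well, exposed to compounds plus 20 nM camptothecin for at least 48 h at 37 C; viability read as ATP content by CellTiter-Glo luminescence.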
The depositor's hits bear a star; i = inactive; u = inconclusive; x = not tested or not shown; [ ] = another dose, or the depositor's remark. Rows were chosen to be rich in hits. Some 19% of all compounds tested hit in one or more screens of this group. Calls follow the shape of the dose curve; as a rule, active = well fitted curve in the direction sought with a large enough effect; inconclusive = small, poorly fitted or top-dose-only effect, or another doubt; inactive = no such curve, though single readings can be large; an effect the other way counts as inactive or inconclusive. Unless noted, % is scaled to controls: 0 for no effect and ±100 for the full control effect; potency is read from the fitted curve at half-maximal effect.

SMILES	HT1080NT lethal	KB-3-1 tox	HT1080 IDH1KD tx	TDP1 cell noCPT	KB-V1 MDR tox	TDP1 cell CPT
O=C1NC(=S)S/C1=C\c1cccc([N+](=O)[O-])c1	-22%	u	-27%	13µM*	u	u
Cc1ccc(NC(=O)N2CCN(Cc3nc4ccc(C)cc4o3)CC2)cc1	x	i	x	-29%	i	-25%
Cc1cc(C)c(S(=O)(=O)N2CCN(C(=O)c3cc4ccccc4oc3=O)CC2)c(C)c1	-3%[9.24 µM]	i	-1%	u	i	21µM*
CCCc1c(C(=O)Nc2cc(C)on2)cnn1-c1ccccc1	18%	i	5%	-16%	i	0%
CC1CCCCN1Cc1c(O)ccc2c(=O)c(-c3ccc(Cl)cc3)coc12 (configuration not stated)	1%	i	-5%	18µM*	i	7.3µM*
CCn1c(CNc2ccc(OC)cc2)nnc1SCC(=O)N1CCCc2ccccc21	-7%	i	-2%	-21%	i	-20%
Cc1ccc(C)c(Cn2c(=O)c3c(nc4n3CCN4c3ccc(F)cc3)n(C)c2=O)c1	x	x	x	-8%	x	-10%
COc1ccc(CN2C(=O)C(CC(=O)NCC3CCCCC3)CC(C(=O)N(C)C)=C2C)cc1 (configuration not stated)	3%	i	-9%	u	u	u
CS(=O)(=O)N1CCC[C@@]2(CCN(Cc3ccc(C#N)cc3)C2)C1	x	x	x	-8%	x	5%
Nc1c(CNCc2nnn(Cc3ccccc3)c2N)nnn1Cc1ccccc1	0%	i	0%	u	i	u
ClC1(Cl)CC1Cn1cnc2ccccc21 (configuration not stated)	-4%	i	6%	-5%	i	u
CCN(Cc1ccccc1)C(=O)COC(=O)c1cnc(C)cn1	1%	i	-2%	0%	i	-6%
CC(C)c1ccc(NC(=O)c2ccc(CN3CC(=O)N4CCCCC4C3=O)cc2)cc1 (configuration not stated)	x	x	x	16µM*	x	u
CCCCn1nnnc1C(c1ccccc1)N1CCN(c2ccccc2)CC1 (configuration not stated)	6%	i	4%	u	i	u
CC1CCCN(S(=O)(=O)c2ccc3c(c2)OCCO3)C1 (configuration not stated)	1%	i	0%	u	i	-13%
COc1cccc(-c2nc3cc(SC)ccc3cc2CN(C(=O)c2sccc2C)C2CC2)c1	x	x	x	-2%	x	2%
CC(C)Oc1ccc(C(CCN)C2CCCCC2)cc1 (configuration not stated)	15µM*	u	15µM*	8.2µM*	16µM*	13µM*
O=C(C[C@@H]1C[C@H]2c3cc(NC(=O)NC4CCCCC4)ccc3O[C@H]2[C@H](CO)O1)NC1CCCCC1	-5%	i	-9%	15µM*	i	u
COC(=O)c1cncn1Cc1ccccc1	8%	i	3%	6%	i	3%
Cc1ccc(N/C(N)=N/c2nc(CSc3nnc(C)s3)cc(=O)[nH]2)c(C)c1	2.6µM*	2.3µM*	4.1µM*	0.82µM*	u	0.65µM*
Cc1ccccc1-c1cc2c(nn1)-c1ccccc1C2=O	-1%	i	-12%	u	u	u
Cc1cccc(C(=O)N/N=C/c2ccncc2)c1	0%	i	1%	4%	i	-3%
COc1ccc(NC(=O)CN2CCN(CC(=O)Nc3ccccc3Cl)CC2)c(OC)c1	-3%	i	-3%	18µM*	i	18µM*
Cn1ccc2c(-c3ccc(C(F)(F)F)cc3)cc3c(c21)C1CCC3O1 (configuration not stated)	u	i	u	16µM*	i	23µM*
CN=C(c1ccc(C)cc1)n1c(=S)nc(-c2ccc(C)cc2)n(C)c1=S	2%	i	0%	18µM*	i	u
SMILES	HT1080NT lethal	KB-3-1 tox	HT1080 IDH1KD tx	TDP1 cell noCPT	KB-V1 MDR tox	TDP1 cell CPT
O=S(=O)(Nc1cccc(S(=O)(=O)N2CCOCC2)c1)c1cccs1	12%	i	7%	-2%	i	5%
CN=C1C=CC(=C(c2ccc(N(C)C)cc2)c2ccc(N(C)C)cc2)C=C1	x	x	x	0.21µM*	x	0.21µM*
COc1ccnc(NCc2cccc(C(F)(F)F)c2)c1C#N	-1%	i	7%	-5%	i	12%
C#CCNC(=O)C[C@@H]1C[C@@]2(C(=O)OC)CC(C)(C)CC=C2N(Cc2cccc3ccccc23)C1=O	u	u	u	18µM*	23µM*	16µM*
Cc1nc(NCc2ccccn2)c2c3c(sc2n1)CCCC3	-25%	i	-21%	21µM*	i	u
CCCCC(=O)N(C)c1c(CC)nc2c(OCC(=O)c3ccc(Cl)cc3Cl)cccn12	-18%	i	-12%	u	u	23µM*
O=C(COc1ccc(-c2ccccc2)cc1)Nc1cccnc1	-12%	i	-16%	21µM*	i	18µM*
Cc1[nH]n(C(N)=S)c(=O)c1N=Nc1ccccc1C(F)(F)F	-5%	i	-10%	15µM*	i	u
Cc1ccccc1C(=O)N1c2ncnn2C2(CCCCC2)[C@@H]2CCCC[C@@H]21	x	i	x	u	i	u
O=C(CSc1n[nH]c(-c2ccccc2Cl)n1)N1CCN(c2ccc(F)cc2)CC1	x	i	x	u	i	u
C[C@@H]1CC[C@@]2(OC1)O[C@H]1C[C@H]3[C@@H]4CC[C@H]5C[C@@H](O)CC[C@]5(C)[C@H]4CC(=O)[C@]3(C)[C@H]1[C@@H]2C	x	x	x	-10%[21.1 µM]	x	17%[21.1 µM]
CCOc1ccc(NC(=S)N2CCC(c3ccc(C)cc3)C2)cc1 (configuration not stated)	5%	i	-2%	13µM*	i	u
CC(=O)N(C)c1ccc(C=C2C=Cc3ccccc32)cc1	-7%	i	u	9.2µM*	u	9.2µM*
CN(C)c1ccc(/C(=N\O)c2ccccc2)cc1	2%	i	-14%	-17%	i	-8%
Cc1cnc(-n2ncc(C(=O)N(C)C3CCOC3)c2-c2cccs2)nc1-c1ccc(F)cc1 (configuration not stated)	x	x	x	-20%	x	14%[9.04 µM]

Bioassay records as filed in PubChem BioAssay.
